In PubChem BioAssay (Tox21):
Records with an inconclusive call do not appear. Active and inactive are the calls of the source. Unless noted, the call rests on the fitted dose curve; in most records, active means well fitted curve in the direction sought with a large enough effect in the repeat runs; inconclusive means weak or mixed curves; inactive means no such curve, though single readings can be large; an effect the other way counts as inactive or inconclusive.

Key:
[1] = qHTS assay to identify small molecule antagonists of the TGF-beta/Smad signaling pathway - cell viability counter screen (AID 1346824); further: nearly all actives have a fitted effect of over 50% in size
Method in brief: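 Cytotoxicity counter-screen run in the same wells as the beta-lactamase Smad reporter read: CellTiter-Glo luminescence after 30 min at room temperature. HEK 293T SBE-bla cells had 5 hr compound exposure at 37 C with TGF-beta1 (0.25 ng/mL stock).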

[2] = qHTS assay to identify small molecule agonists of the TGF-beta/Smad signaling pathway - cell viability counter screen (AID 1346829); further: top concentration of the series differs between compounds; nearly all actives have a fitted effect of over 45% in size
Method in brief: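 After overnight seating at 37 C and 5% CO2, reporter cells got compounds for 5 hr and FRET substrate for 2 hr; cell viability then came from CellTiter-Glo luminescence.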

[3] = molecular target: Thyrotropin-releasing hormone receptor (Homo sapiens) (UniProt P34981); assay: qHTS assay to identify small molecule antagonists of the thyrotropin-releasing hormone receptor (TRHR) signaling pathway (AID 1346877; active means well fitted inhibition curve with a large enough effect in the repeat runs, not every such curve was filed as active; further: series mostly up to about 51 µM)
Chain of Thyrotropin-releasing hormone receptor (Homo sapiens) (P34981 whole entry, looked up): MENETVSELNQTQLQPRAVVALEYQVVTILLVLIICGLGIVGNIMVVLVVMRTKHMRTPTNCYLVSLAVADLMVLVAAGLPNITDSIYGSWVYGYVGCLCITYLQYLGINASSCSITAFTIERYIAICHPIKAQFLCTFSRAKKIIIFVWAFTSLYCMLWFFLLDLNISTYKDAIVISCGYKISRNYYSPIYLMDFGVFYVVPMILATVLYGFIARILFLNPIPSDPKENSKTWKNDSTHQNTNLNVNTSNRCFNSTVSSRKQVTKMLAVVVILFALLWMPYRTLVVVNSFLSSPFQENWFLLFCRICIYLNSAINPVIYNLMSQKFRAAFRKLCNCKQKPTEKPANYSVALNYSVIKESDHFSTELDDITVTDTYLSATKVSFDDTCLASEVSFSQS
Method in brief: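 Antagonism is measured as suppression of the calcium response to 1 nM TRH in TRHR-HEK293 cells that have been dye-loaded for 2 h at 37 °C after overnight plating. Each compound is tested at 15 concentrations in triplicate.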

[4] = molecular target: Thyrotropin-releasing hormone receptor (Homo sapiens) (UniProt P34981); assay: qHTS assay to identify small molecule agonists of the thyrotropin-releasing hormone receptor (TRHR) signaling pathway (AID 1346891; calls by dose curve; further: series mostly up to about 58 µM)
Method in brief: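 Screening of agonists relied on calcium signalling in HEK293 cells expressing human TRHR: dye loading 2 h at 37 °C preceded compound addition and a 3-min fluorescence time course.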

[5] = Human pregnane X receptor (PXR) small molecule agonists, qHTS cell viability counter screen (AID 1346977); further: nearly all actives have a fitted effect of over 50% in size
Method in brief: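 Tox21 qHTS format; PXR-Luc HepG2, 2,000/well, charcoal-stripped FBS 5%. Cpd exposure 24hr. Read: CellTiter-Fluor fluorescence, multiplexed with luciferase.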

[6] = Caspase-3/7 induction in HepG2 cells by small molecules, qHTS assay (AID 1346978); further: nearly all actives have a fitted effect of over 15% in size
Method in brief: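 Caspase-3/7 induction was measured by Caspase-Glo 3/7 luminescence (30 min, room temperature) after a 17 hr compound exposure of wild-type HepG2 cells seeded at 2,000 per well and pre-incubated 5 hr.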

[7] = Caspase-3/7 induction in CHO-K1 cells by small molecules, qHTS cell viability counter screen (AID 1346979); further: nearly all actives have a fitted effect of over 35% in size
Method in brief: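 CellTiter-Fluor viability check, qHTS format: wild-type CHO-K1, 16hr compound treatment, 1hr reagent incubation, fluorescence read.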

[8] = Caspase-3/7 induction in CHO-K1 cells by small molecules, qHTS assay (AID 1346980); further: nearly all actives have a fitted effect of over 15% in size
Method in brief: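 Luminescent Caspase-Glo 3/7 read (30min, room temperature) quantified apoptosis induction. Cells were wild-type CHO-K1, treated with compound for 17hr at 37 C and 5% CO2.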

[9] = Caspase-3/7 induction in HepG2 cells by small molecules, qHTS cell viability counter screen (AID 1346981); further: series mostly up to about 92 µM; nearly all actives have a fitted effect of over 30% in size
Method in brief: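 Cell viability is measured as a cytotoxicity counter screen alongside the Caspase-Glo 3/7 readout in identical wells. Wild-type HepG2 cells are treated with test compounds for 16 hr at 37 C before CellTiter-Fluor addition and a 1-hr incubation.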

[10] = molecular target: Nuclear receptor subfamily 1 group I member 2 (Homo sapiens) (UniProt O75469); assay: Human pregnane X receptor (PXR) small molecule agonists, qHTS assay (AID 1346982); further: nearly all actives have a fitted effect of over 35% in size
Chain of Nuclear receptor subfamily 1 group I member 2 (Homo sapiens) (O75469 whole entry, looked up): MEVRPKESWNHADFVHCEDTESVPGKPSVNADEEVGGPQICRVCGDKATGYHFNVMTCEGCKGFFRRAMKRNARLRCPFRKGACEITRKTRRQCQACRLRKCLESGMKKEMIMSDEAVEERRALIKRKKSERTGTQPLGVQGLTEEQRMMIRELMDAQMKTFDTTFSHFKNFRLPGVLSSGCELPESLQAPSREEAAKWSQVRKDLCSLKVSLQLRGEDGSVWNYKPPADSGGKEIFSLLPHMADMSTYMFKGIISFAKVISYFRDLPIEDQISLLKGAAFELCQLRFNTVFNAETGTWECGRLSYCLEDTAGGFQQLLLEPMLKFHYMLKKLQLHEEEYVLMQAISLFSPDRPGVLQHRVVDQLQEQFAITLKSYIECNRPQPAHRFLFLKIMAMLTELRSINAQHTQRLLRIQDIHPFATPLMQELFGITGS
Method in brief: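 Cells: HepG2 stably carrying PXR-Luc. Medium held 5% charcoal-stripped FBS. Compounds in DMSO added after 5 hr plating, incubated 24 hr, then luminescence quantified with ONE-Glo.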

[11] = molecular target: Nuclear receptor subfamily 1 group I member 2 (Rattus norvegicus) (UniProt Q9R1A7); assay: Rat pregnane X receptor (rPXR) activation by small molecules, qHTS assay (AID 1346983); conditions: rPXR luciferase reporter cells, One-Glo luminescence, 24 h; stronger effect = higher value; further: nearly all actives have a fitted effect of over 20% in size
Chain of Nuclear receptor subfamily 1 group I member 2 (Rattus norvegicus) (Q9R1A7 whole entry, looked up): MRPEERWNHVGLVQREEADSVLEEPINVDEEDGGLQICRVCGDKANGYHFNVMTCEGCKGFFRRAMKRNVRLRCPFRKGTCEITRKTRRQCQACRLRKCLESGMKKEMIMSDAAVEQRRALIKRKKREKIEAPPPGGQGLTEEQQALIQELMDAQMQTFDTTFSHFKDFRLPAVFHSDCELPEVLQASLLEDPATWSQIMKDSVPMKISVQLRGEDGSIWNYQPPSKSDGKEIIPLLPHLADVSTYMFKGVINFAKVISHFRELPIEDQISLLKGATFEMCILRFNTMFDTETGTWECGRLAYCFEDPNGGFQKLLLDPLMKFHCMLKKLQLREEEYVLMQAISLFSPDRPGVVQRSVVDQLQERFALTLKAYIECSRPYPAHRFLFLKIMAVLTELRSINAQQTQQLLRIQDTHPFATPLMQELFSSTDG
Method in brief: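 Luminescent readout (One-Glo luciferase, 30 min room temperature) followed 24 hr compound treatment at 37 C of rPXR cells plated 2,000 per well and preincubated 5hr; qHTS format with compounds delivered in DMSO.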

[12] = molecular target: Nuclear receptor subfamily 1 group I member 2 (Homo sapiens) (UniProt O75469); assay: CYP3A4 induction through human pregnane X receptor (PXR) by small molecules, qHTS assay (AID 1346984); further: nearly all actives have a fitted effect of over 40% in size
Method in brief: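 Quantitative HTS in DPX-2 cells, i.e. HepG2 transfected with PXR response element and CYP3A4-promoter luciferase. Compounds in DMSO incubated 24hr at 37C; then P450-Glo CYP3A4 substrate, 3uM final, 3hr; One-Glo luminescence.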

[13] = molecular target: Cytochrome P450 2D6 (Homo sapiens) (UniProt P10635); assay: Cytochrome P450 Family 2 Subfamily D Member 6 (CYP2D6) small molecule antagonists: luciferase reporter qHTS assay (AID 1671196); further: nearly all actives have a fitted effect of over 50% in size; further: potency means the concentration at half of the fitted maximal effect; on activity change, negative = inhibition: series mostly up to about 120 µM
Chain of Cytochrome P450 2D6 (Homo sapiens) (P10635 whole entry, looked up): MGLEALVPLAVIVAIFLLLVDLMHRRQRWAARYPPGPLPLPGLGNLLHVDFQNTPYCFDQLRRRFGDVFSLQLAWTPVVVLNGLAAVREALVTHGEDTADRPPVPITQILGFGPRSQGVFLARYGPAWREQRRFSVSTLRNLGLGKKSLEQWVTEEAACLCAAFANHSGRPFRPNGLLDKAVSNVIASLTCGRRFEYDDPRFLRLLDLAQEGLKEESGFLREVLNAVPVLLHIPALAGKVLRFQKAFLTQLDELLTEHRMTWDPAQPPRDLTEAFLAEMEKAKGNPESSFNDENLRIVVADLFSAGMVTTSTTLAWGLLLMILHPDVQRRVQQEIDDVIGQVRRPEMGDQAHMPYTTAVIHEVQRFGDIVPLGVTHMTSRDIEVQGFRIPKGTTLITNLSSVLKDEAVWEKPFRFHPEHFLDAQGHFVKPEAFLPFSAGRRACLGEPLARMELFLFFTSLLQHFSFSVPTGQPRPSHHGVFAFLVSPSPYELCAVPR
Method in brief: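 Enzyme and proluciferin substrate were first combined with test chemical for 10 min at room temperature. Adding NADPH regeneration solution started a 1 h reaction, stopped with luciferin detection reagent and read by luminescence 20 min later.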

[14] = molecular target: Cytochrome P450 2C19 (Homo sapiens) (UniProt P33261); assay: Cytochrome P450 Family 2 Subfamily C Member 19 (CYP2C19) small molecule antagonists: luciferase reporter qHTS assay (AID 1671197); further: nearly all actives have a fitted effect of over 65% in size; further: potency means the concentration at half of the fitted maximal effect; on activity change, negative = inhibition: series mostly up to about 120 µM
Chain of Cytochrome P450 2C19 (Homo sapiens) (P33261 whole entry, looked up): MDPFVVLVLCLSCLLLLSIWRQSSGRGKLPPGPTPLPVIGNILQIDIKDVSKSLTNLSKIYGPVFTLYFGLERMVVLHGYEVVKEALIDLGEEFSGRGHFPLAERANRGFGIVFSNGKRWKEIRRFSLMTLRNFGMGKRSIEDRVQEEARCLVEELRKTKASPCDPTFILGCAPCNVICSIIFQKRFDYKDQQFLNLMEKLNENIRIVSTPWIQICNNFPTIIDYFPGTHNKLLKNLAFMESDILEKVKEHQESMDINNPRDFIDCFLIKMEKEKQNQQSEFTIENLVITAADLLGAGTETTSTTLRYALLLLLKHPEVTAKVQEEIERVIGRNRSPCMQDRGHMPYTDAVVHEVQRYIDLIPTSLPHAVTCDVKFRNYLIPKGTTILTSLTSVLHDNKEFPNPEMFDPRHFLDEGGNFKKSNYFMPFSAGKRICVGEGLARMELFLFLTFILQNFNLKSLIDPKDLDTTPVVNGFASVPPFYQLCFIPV
Method in brief: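 Inhibition of CYP2C19 was scored from loss of luminescence in a P450-Glo proluciferin substrate assay, NADPH-started and run 1 h at 37C, with ketoconazole as positive control.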

[15] = molecular target: Cytochrome P450 2C9 (Homo sapiens) (UniProt P11712); assay: Cytochrome P450 Family 2 Subfamily C Member 9 (CYP2C9) small molecule antagonists: luciferase reporter qHTS assay (AID 1671198); further: nearly all actives have a fitted effect of over 50% in size; further: potency means the concentration at half of the fitted maximal effect; on activity change, negative = inhibition: series mostly up to about 120 µM
Chain of Cytochrome P450 2C9 (Homo sapiens) (P11712 whole entry, looked up): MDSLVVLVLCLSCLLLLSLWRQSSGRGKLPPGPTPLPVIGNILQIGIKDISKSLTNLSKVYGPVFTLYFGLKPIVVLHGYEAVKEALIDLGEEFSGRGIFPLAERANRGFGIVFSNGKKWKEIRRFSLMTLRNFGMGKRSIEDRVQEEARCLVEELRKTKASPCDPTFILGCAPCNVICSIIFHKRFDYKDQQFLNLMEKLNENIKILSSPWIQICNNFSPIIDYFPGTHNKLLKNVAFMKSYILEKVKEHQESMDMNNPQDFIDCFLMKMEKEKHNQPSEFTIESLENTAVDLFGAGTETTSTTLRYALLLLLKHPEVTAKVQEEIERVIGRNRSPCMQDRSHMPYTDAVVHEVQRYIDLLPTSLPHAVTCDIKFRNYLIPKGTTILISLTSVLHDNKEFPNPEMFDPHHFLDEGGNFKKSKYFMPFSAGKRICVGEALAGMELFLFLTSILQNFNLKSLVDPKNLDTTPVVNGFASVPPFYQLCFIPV
Method in brief: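 Enzyme-substrate mix preincubated with compound 10 min at room temperature; reaction started with NADPH regeneration solution, 1 h 37C. Luminescent luciferin product read after 20 min detection reagent.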

[16] = molecular target: Voltage-gated inwardly rectifying potassium channel KCNH2 (Homo sapiens) (UniProt Q12809); assay: Human Ether-a-go-go-Related Gene (hERG) channel small molecule antagonists: fluorescence cell-based qHTS assay (AID 1671200)
Chain of Voltage-gated inwardly rectifying potassium channel KCNH2 (Homo sapiens) (Q12809 whole entry, looked up): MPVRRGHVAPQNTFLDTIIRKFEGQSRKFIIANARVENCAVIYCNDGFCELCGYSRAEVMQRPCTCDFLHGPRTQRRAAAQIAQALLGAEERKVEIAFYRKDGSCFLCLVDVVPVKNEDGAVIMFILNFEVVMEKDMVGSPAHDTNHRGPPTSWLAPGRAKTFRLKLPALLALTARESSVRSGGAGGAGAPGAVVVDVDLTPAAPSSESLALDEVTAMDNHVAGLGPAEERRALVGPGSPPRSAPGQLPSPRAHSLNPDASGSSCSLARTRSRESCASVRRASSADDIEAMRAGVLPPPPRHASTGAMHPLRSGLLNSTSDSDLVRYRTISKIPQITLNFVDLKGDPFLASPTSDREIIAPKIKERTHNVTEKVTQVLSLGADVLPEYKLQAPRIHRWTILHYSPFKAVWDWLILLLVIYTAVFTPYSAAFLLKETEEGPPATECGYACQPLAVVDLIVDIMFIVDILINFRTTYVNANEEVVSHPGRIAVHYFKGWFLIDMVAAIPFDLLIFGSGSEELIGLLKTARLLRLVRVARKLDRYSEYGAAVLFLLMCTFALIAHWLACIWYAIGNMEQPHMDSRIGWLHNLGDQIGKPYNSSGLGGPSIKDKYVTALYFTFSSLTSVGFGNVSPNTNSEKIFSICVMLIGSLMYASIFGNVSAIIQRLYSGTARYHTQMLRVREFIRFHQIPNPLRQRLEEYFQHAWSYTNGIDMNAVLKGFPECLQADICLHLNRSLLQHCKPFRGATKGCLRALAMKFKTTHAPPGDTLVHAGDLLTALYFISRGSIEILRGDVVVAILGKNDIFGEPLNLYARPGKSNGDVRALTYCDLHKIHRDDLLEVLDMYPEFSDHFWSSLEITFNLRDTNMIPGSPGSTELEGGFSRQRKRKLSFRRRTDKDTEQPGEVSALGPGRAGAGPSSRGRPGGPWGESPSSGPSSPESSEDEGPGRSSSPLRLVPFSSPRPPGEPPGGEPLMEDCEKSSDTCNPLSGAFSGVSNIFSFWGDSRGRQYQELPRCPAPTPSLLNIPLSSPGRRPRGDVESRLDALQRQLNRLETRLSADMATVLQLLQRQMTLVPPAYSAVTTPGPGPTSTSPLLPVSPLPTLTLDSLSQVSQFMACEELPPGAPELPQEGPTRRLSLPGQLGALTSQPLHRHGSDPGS
Method in brief: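 Kinetic two-minute fluorescence traces, sampled at 1 s, were collected following thallium stimulus of U2OS cells (1000 per well) that had been cultured overnight at 37 C and loaded with FluxOR II.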

[17] = molecular target: Cytochrome P450 3A4 (Homo sapiens) (UniProt P08684); assay: Cytochrome P450 Family 3 Subfamily A Member 4 (CYP3A4) small molecule antagonists: luciferase reporter qHTS assay (AID 1671201); further: nearly all actives have a fitted effect of over 50% in size; further: potency means the concentration at half of the fitted maximal effect; on activity change, negative = inhibition: series mostly up to about 120 µM
Chain of Cytochrome P450 3A4 (Homo sapiens) (P08684 whole entry, looked up): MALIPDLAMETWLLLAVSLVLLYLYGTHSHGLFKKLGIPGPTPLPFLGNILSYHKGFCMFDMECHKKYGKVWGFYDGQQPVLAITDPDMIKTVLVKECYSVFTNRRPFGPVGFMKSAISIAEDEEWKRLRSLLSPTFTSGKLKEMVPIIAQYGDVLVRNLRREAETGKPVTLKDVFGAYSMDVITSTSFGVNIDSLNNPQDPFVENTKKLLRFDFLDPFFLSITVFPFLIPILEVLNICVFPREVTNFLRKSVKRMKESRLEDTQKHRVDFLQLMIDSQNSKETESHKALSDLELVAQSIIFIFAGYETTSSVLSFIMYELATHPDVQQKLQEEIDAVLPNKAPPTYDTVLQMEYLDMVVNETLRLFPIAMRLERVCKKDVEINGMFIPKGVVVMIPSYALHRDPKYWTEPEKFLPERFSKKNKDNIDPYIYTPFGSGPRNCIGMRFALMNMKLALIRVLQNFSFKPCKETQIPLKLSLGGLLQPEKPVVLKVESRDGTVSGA
Method in brief: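 Proluciferin-to-luciferin conversion by CYP3A4, NADPH-regenerated, 1 h RT; luminescence read as RLU. Ketoconazole as control.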

[18] = molecular target: Cytochrome P450 1A2 (Homo sapiens) (UniProt P05177); assay: Cytochrome P450 Family 1 Subfamily A Member 2 (CYP1A2) small molecule antagonists: luciferase reporter qHTS assay (AID 1671199); further: nearly all actives have a fitted effect of over 50% in size; further: potency means the concentration at half of the fitted maximal effect; on activity change, negative = inhibition: series mostly up to about 120 µM
Chain of Cytochrome P450 1A2 (Homo sapiens) (P05177 whole entry, looked up): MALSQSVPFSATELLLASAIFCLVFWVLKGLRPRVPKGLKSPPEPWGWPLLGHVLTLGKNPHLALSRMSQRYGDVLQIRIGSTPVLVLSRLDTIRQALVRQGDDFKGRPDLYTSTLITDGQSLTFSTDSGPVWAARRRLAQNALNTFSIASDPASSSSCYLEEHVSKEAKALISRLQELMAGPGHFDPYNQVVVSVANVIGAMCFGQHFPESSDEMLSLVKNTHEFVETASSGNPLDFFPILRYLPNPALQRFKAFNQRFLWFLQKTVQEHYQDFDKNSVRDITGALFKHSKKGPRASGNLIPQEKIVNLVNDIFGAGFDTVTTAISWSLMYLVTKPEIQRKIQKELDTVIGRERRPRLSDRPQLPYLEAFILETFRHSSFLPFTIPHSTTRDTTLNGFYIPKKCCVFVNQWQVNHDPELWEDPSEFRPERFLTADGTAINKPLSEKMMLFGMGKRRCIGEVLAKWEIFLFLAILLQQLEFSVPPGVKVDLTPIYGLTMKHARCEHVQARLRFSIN
Method in brief: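 Compounds were incubated with CYP1A2 and a luminogenic proluciferin substrate for 10 min at room temperature before the reaction was started with NADPH regeneration solution. After 1 h, detection reagent was added and light output, proportional to CYP activity, was recorded.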

[19] = qHTS assay to identify small molecule agonists of the TGF-beta/Smad signaling pathway (AID 1346859; active means well fitted activation curve with a large enough effect in the signal ratio in the repeat runs, not every such curve was filed as active; the % refers to the signal ratio; further: series mostly up to about 77 µM)
Method in brief: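 Each well held 4,000 SBE-bla HEK 293T cells incubated overnight before compound addition; 5 hr later the cleavable FRET substrate went on for 2 hr at room temperature, and fluorescence was read at two emissions.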
On the % scale 0 is the no-effect control and ±100 the full control effect.

CN1C[C@@H]2C[C@H]1CN2c1cc2c(cc1F)c(=O)c(C(=O)O)cn2C1CC1
inactive: viability change, negative = cytotoxic [1] 1.45% [at 15.8 µM] | activity change, negative = cytotoxicity [2] 2.12% [at 15.8 µM] | activity, negative = inhibition [3] 1.83% [at 10.5 µM] | activation [4] -1.22% [at 11.8 µM] | activity change, negative = cytotoxicity [5] -0.63% [at 19 µM] | caspase activation [6] -0.0526% [at 19 µM] | activity change, negative = cytotoxicity [7] -0.0368% [at 19 µM] | caspase-3/7 activation [8] -1.08% [at 19 µM] | activity change, negative = cytotoxicity [9] -1.05% [at 19 µM] | activation [10] -18.6% [at 19 µM] | max activation [11] -1.05% | Potency [12] | activity change, negative = inhibition [13] 4.43% [at 23.6 µM] | activity change, negative = inhibition [14] 35.3% [at 23.6 µM] | activity change, negative = inhibition [15] 8.53% [at 23.6 µM] | activity change, negative = inhibition [16] 0.182% [at 15.8 µM] | activity change, negative = inhibition [17] 4.83% [at 23.6 µM]

C[C@]12CCC(=O)C=C1CC[C@H]1[C@@H]3CC[C@](O)(C(=O)CO)[C@@]3(C)C[C@H](O)[C@@]12F
inactive: outcome [1] | outcome [2] | outcome [3] | outcome [4] | outcome [5] | outcome [6] | Potency [7] | outcome [8] | outcome [9] | Potency [10] | Potency [12] | Potency [14] | Potency [18]

CCC(=O)c1c(O)cc(O)cc1O
active: Potency [15] 13.8 µM
inactive: outcome [1] | outcome [2] | outcome [19] | outcome [5] | outcome [6] | Potency [7] | outcome [8] | outcome [9] | Potency [10] | Potency [12] | Potency [14] | Potency [16]

CN(C)CCN(C)CCO
inactive: outcome [1] | outcome [2] | outcome [19] | outcome [5] | outcome [6] | Potency [7] | outcome [8] | outcome [9] | Potency [10] | Potency [14] | Potency [15] | Potency [18] | Potency [17]

Cc1ccnc(N)c1
inactive: outcome [1] | outcome [2] | outcome [19] | outcome [5] | outcome [8] | Potency [10] | Potency [13] | Potency [14] | Potency [15] | Potency [18] | Potency [16] | Potency [17]

O=C(Cn1ccnc1[N+](=O)[O-])NCc1ccccc1
inactive: outcome [1] | outcome [2] | outcome [19] | outcome [4] | outcome [5] | Potency [7] | outcome [9] | Potency [10] | max activation [11] -1.78% | Potency [12] | Potency [15] | Potency [18] | Potency [16] | Potency [17]

CCN(CC)CCN
inactive: outcome [1] | outcome [2] | outcome [19] | outcome [5] | outcome [6] | Potency [7] | outcome [8] | outcome [9] | Potency [10] | Potency [13] | Potency [14] | Potency [15] | Potency [18] | Potency [16] | Potency [17]

CC(=O)O[Si](C)(OC(C)=O)OC(C)=O
inactive: outcome [1] | outcome [2] | outcome [19] | outcome [5] | outcome [6] | Potency [7] | outcome [8] | outcome [9] | Potency [10] | Potency [13] | Potency [14] | Potency [15] | Potency [18] | Potency [16]
active: Potency [17] 5.15 µM

OCC1CCC(CO)CC1 (stereo not drawn)
inactive: outcome [1] | outcome [2] | outcome [19] | outcome [5] | outcome [6] | Potency [7] | outcome [8] | outcome [9] | Potency [10] | Potency [13] | Potency [15] | Potency [16] | Potency [17]

CC1=C(C(=O)O)N2C(=O)[C@@H](NC(=O)[C@H](N)C3=CCC=CC3)[C@H]2SC1
inactive: outcome [1] | outcome [2] | outcome [19] | outcome [5] | outcome [6] | Potency [7] | outcome [8] | outcome [9] | Potency [10] | Potency [15] | Potency [17]

c1ccc2c(CC3=NCCN3)cccc2c1
inactive: outcome [1] | outcome [2] | outcome [19] | outcome [5] | outcome [6] | Potency [7] | outcome [8] | outcome [9] | Potency [10] | max activation [11] 14.1% | Potency [12] | Potency [18] | Potency [16] | Potency [17]
active: Potency [13] 9.77 µM

COc1ccc(CCO)cc1
inactive: outcome [1] | outcome [2] | outcome [19] | outcome [5] | outcome [6] | Potency [7] | outcome [8] | outcome [9] | Potency [10] | Potency [13] | Potency [16] | Potency [17]
active: Potency [14] 71 µM | Potency [15] 79.6 µM | Potency [18] 63.3 µM

Fc1ccccc1
inactive: outcome [1] | outcome [2] | outcome [3] | outcome [4] | outcome [5] | outcome [6] | Potency [7] | outcome [8] | outcome [9] | Potency [10] | Potency [13] | Potency [14] | Potency [15] | Potency [18] | Potency [16] | Potency [17]

Cc1c(N)cccc1Cl
inactive: outcome [1] | outcome [2] | outcome [19] | outcome [4] | outcome [5] | Potency [7] | outcome [8] | outcome [9] | Potency [10] | Potency [16] | Potency [17]
active: Potency [18] 11.3 µM

Cc1c(Cl)cccc1Cl
inactive: outcome [1] | outcome [2] | outcome [19] | outcome [5] | outcome [6] | Potency [7] | outcome [8] | outcome [9] | Potency [10] | Potency [13] | Potency [16] | Potency [17]

CC1CC(=O)CC(C)(C)C1 (stereo not drawn)
inactive: outcome [1] | outcome [2] | outcome [19] | outcome [5] | outcome [6] | Potency [7] | outcome [8] | outcome [9] | Potency [10] | Potency [17]

c1ccc2cnccc2c1
inactive: outcome [1] | outcome [2] | outcome [19] | outcome [5] | outcome [6] | Potency [7] | outcome [8] | outcome [9] | Potency [14] | Potency [15] | Potency [16]
active: Potency [13] 35.6 µM
